The values that follow come from PubChem BioAssay (EPA / NIEHS).

Read-out in experiment [1]: Vascular cell adhesion molecule 1 (VCAM1), VCAM1 (gene 7412)
The experiment is described as follows: BSK_BF4T_VCAM1: BioMAP Diversity Plus: BF4T Assay for Vascular cell adhesion molecule 1 (VCAM1) Biomarker Activity (AID 2284249). To be noted: primary human bronchial epithelial cells with fibroblasts. The procedure, abridged: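 Cell-surface VCAM-1 quantified by ELISA after 24 h chemical exposure of human bronchial epithelial/dermal fibroblast co-cultures, with SRB staining in parallel wells for cytotoxicity; DMSO baseline, positive-direction fitting.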

Read-out in experiment [2]: Collagen I, COL1A1 (gene 1277)
The experiment is described as follows: BSK_hDFCGF_CollagenI: BioMAP Diversity Plus: hDFCGF Assay for Collagen I Biomarker Activity (AID 2284250). To be noted: primary human foreskin fibroblasts. In outline: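 ELISA read-out of Collagen I in human dermal foreskin fibroblast cultures, 24 h after dosing. Gain of signal versus DMSO vehicle defines activity.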

Read-out in experiment [3]: Interferon-inducible T-cell alpha chemoattractant (ITAC), CXCL11 (gene 6373)
As to the kind of experiment: BSK_hDFCGF_ITAC: BioMAP Diversity Plus: hDFCGF Assay for Interferon-inducible T-cell alpha chemoattractant (ITAC) Biomarker Activity (AID 2284251). To be noted: primary human foreskin fibroblasts. The procedure, abridged:
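Measured by ELISA, the chemokine level serves as the endpoint in human skin fibroblast primary cultures 24 h after compound addition. Increases relative to DMSO-treated wells define activity.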

Read-out in experiment [4]: Plasminogen activator inhibitor-1 (PAI1), SERPINE1 (gene 5054)
The experiment is described as follows: BSK_KF3CT_PAI1: BioMAP Diversity Plus: KF3CT Assay for Plasminogen activator inhibitor-1 (PAI1) Biomarker Activity (AID 2284252). To be noted: primary human keratinocytes with fibroblasts. The procedure, abridged:
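Keratinocyte + dermal fibroblast co-culture (human primary); 24 h post-dose; PAI-1 by ELISA; gain-of-signal fit vs DMSO control.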

Read-out in experiment [5]: Monocyte Chemoattractant Protein-1 (MCP1), CCL2 (gene 6347)
The experiment is described as follows: BSK_IMphg_MCP1: BioMAP Diversity Plus: IMphg Assay for Monocyte Chemoattractant Protein-1 (MCP1) Biomarker Activity (AID 2284253). To be noted: primary human endothelial cells with macrophages. In outline:
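ELISA readout of MCP-1 at 24 hours in IMphg co-cultures of venular endothelial cells and macrophages, normalised to DMSO; parallel cultures stained with sulforhodamine B for overt cytotoxicity.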

Read-out in experiment [6]: Interleukin-8 (IL8), CXCL8 (gene 3576)
The experiment is described as follows: BSK_KF3CT_IL8: BioMAP Diversity Plus: KF3CT Assay for Interleukin-8 (IL8) Biomarker Activity (AID 2284254). To be noted: primary human keratinocytes with fibroblasts. The procedure, abridged:
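IL-8 by ELISA in primary human skin co-culture (keratinocytes plus fibroblasts) 24 h post-dose, DMSO as baseline. Cytotoxicity assessed in parallel by sulforhodamine B total-protein staining.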

Read-out in experiment [7]: Macrophage Inflammatory Protein-1 Alpha (MIP1a), CCL3 (gene 6348)
As to the kind of experiment: BSK_IMphg_MIP1a: BioMAP Diversity Plus: IMphg Assay for Macrophage Inflammatory Protein-1 Alpha (MIP1a) Biomarker Activity (AID 2284255). To be noted: primary human endothelial cells with macrophages. The procedure, abridged: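 MIP-1a protein levels were quantified by ELISA after 24 h treatment of human endothelial cell–macrophage co-cultures, compared with DMSO. Parallel cultures were fixed with TCA and stained with 0.1% SRB to gauge overt cytotoxicity.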

Read-out in experiment [8]: Plasminogen activator inhibitor-1 (PAI1), SERPINE1 (gene 5054)
The experiment is described as follows: BSK_MyoF_PAI1: BioMAP Diversity Plus: MyoF Assay for Plasminogen activator inhibitor-1 (PAI1) Biomarker Activity (AID 2284256).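 As to outcome: PAI-1 protein level measured by ELISA in fibroblast cultures.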 To be noted: primary human lung fibroblasts. In outline:
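Human lung fibroblasts (MyoF system) were exposed to test chemicals for 24 h, then PAI-1 was quantified by ELISA. Activity was fitted in the positive (signal-gain) direction relative to DMSO vehicle as baseline.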

Read-out in another experiment: CD69, CD69 (gene 969)
As to the kind of experiment: BSK_IMphg_CD69: BioMAP Diversity Plus: IMphg Assay for CD69 Biomarker Activity (AID 2284257). To be noted: primary human endothelial cells with macrophages. The procedure, abridged:
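Readout is ELISA for CD69 in primary human venular endothelial cell/macrophage co-culture, taken at 24 h post-dosing. SRB staining of parallel cultures gauged overt cytotoxicity; signal increase versus DMSO defined activity.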

Read-out in experiment [9]: Eotaxin 3, CCL26 (gene 10344)
As to the kind of experiment: BSK_BF4T_Eotaxin3: BioMAP Diversity Plus: BF4T Assay for Eotaxin 3 Biomarker Activity (AID 2284258). To be noted: primary human bronchial epithelial cells with fibroblasts. The procedure, abridged:
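ELISA measurement of Eotaxin-3 after 24 h chemical exposure in a bronchial epithelial/dermal fibroblast co-culture, with DMSO as baseline. Parallel SRB staining (0.1% SRB after 10% TCA fixation, 560 nm) flagged overt cytotoxicity.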

Read-out in experiment [10]: Monocyte Chemoattractant Protein-1 (MCP1), CCL2 (gene 6347)
The experiment is described as follows: BSK_BF4T_MCP1: BioMAP Diversity Plus: BF4T Assay for Monocyte Chemoattractant Protein-1 (MCP1) Biomarker Activity (AID 2284259). To be noted: primary human bronchial epithelial cells with fibroblasts. In outline:
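MCP-1 ELISA readout taken 24 h after dosing in the BF4T system (bronchial epithelial cells plus dermal fibroblasts). Parallel SRB total-protein staining flagged cytotoxicity; DMSO served as baseline, positive fitting direction.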

Read-out in experiment [11]: Intercellular Adhesion Molecule 1 (ICAM1), ICAM1 (gene 3383)
The experiment is described as follows: BSK_BF4T_ICAM1: BioMAP Diversity Plus: BF4T Assay for Intercellular Adhesion Molecule 1 (ICAM1) Biomarker Activity (AID 2284260). To be noted: primary human bronchial epithelial cells with fibroblasts. The procedure, abridged: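 ICAM-1 levels measured by ELISA after 24 h chemical treatment of bronchial epithelial cell/dermal fibroblast co-cultures, read against DMSO baseline. Overt cytotoxicity checked in parallel cultures by sulforhodamine B staining.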

Read-out in experiment [12]: Interleukin-8 (IL8), CXCL8 (gene 3576)
The experiment is described as follows: BSK_MyoF_IL8: BioMAP Diversity Plus: MyoF Assay for Interleukin-8 (IL8) Biomarker Activity (AID 2284261). To be noted: primary human lung fibroblasts. The procedure, abridged:
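IL-8 quantified by ELISA after 24 h compound exposure of primary human lung fibroblasts. SRB staining of parallel cultures flagged cytotoxicity; DMSO served as baseline.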

Read-out in another experiment: CD90, THY1 (gene 7070)
As to the kind of experiment: BSK_BF4T_CD90: BioMAP Diversity Plus: BF4T Assay for CD90 Biomarker Activity (AID 2284262). To be noted: primary human bronchial epithelial cells with fibroblasts. In outline:
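CD90 levels by ELISA after 24 h treatment of human bronchial epithelial cell/dermal fibroblast cultures, analysed versus DMSO. Overt cytotoxicity checked in parallel cultures by sulforhodamine B staining.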

Read-out in experiment [13]: Interleukin-8 (IL8), CXCL8 (gene 3576)
As to the kind of experiment: BSK_BF4T_IL8: BioMAP Diversity Plus: BF4T Assay for Interleukin-8 (IL8) Biomarker Activity (AID 2284263). To be noted: primary human bronchial epithelial cells with fibroblasts. In outline: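 Human bronchial epithelial cells with dermal fibroblasts co-culture; IL-8 measured by ELISA 24 hours after dosing, fitted vs DMSO. Cytotoxicity tracked in parallel cultures by SRB total-protein staining.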

Read-out in experiment [14]: Interleukin-1 alpha (IL1a), IL1A (gene 3552)
As to the kind of experiment: BSK_BF4T_IL1a: BioMAP Diversity Plus: BF4T Assay for Interleukin-1 alpha (IL1a) Biomarker Activity (AID 2284264). To be noted: primary human bronchial epithelial cells with fibroblasts. In outline: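 ELISA read-out of IL-1α from bronchial epithelial cell/dermal fibroblast co-cultures 24 h after compound addition. Increases scored against DMSO negative control. Cytotoxicity monitored by sulforhodamine B staining of parallel cultures.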

Read-out in the next experiment: Decorin, DCN (gene 1634)
The experiment is described as follows: BSK_MyoF_Decorin: BioMAP Diversity Plus: MyoF Assay for Decorin Biomarker Activity (AID 2284265). To be noted: primary human lung fibroblasts. The procedure, abridged: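 Decorin protein was quantified by ELISA 24 h after chemical addition to primary human lung fibroblasts and analysed as increase over DMSO. Cytotoxicity was tracked in parallel cultures by SRB total-protein staining read at 560 nm.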

Read-out in another experiment: KRT18 (gene 3875)
As to the kind of experiment: BSK_BF4T_Keratin818: BioMAP Diversity Plus: BF4T Assay for Keratin 818 Biomarker Activity (AID 2284266). To be noted: primary human bronchial epithelial cells with fibroblasts. In outline:
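Keratin 8/18 levels quantified by ELISA after 24 h chemical treatment of bronchial epithelial cell/dermal fibroblast co-cultures, fitted in positive direction relative to DMSO. Parallel SRB staining tracks overt cytotoxicity.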

Experiment [15] in a line: BSK_MyoF_SRB: Viability Assessment in the BioMAP Diversity Plus: MyoF Assay (AID 2284267).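 Also: total protein by SRB absorbance in parallel cultures as cytotoxicity measure.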 To be noted: primary human lung fibroblasts. The procedure, abridged:
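Lung fibroblast cultures, 24 h post-dose; fix 10% TCA, stain 0.1% SRB, read 560 nm. Signal = total protein as cytotoxicity measure; fitted relative to DMSO negative control.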

Read-out in experiment [16]: Matrix Metallopeptidase 1 (MMP1), MMP1 (gene 4312)
As to the kind of experiment: BSK_MyoF_MMP1: BioMAP Diversity Plus: MyoF Assay for Matrix Metallopeptidase 1 (MMP1) Biomarker Activity (AID 2284268). To be noted: primary human lung fibroblasts. The procedure, abridged: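 Human lung fibroblasts (MyoF system) exposed to chemical for 24 h in 96-well format; MMP1 biomarker quantified by ELISA, with activity fitted in the positive direction relative to DMSO baseline.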

Where “and” joins values, the source holds several entries; their conditions need not be identical. Equal values may be shown once. Some compounds were tested as several samples or in several runs, with calls that do not always agree. Calls of active or inactive are those of the source. The calls were made as follows: active = hit-call score of the fitted dose curve at least 0.9, where 1 is the maximum; inactive = score below 0.9.

As for `O=C(O)C(F)(F)C(F)(F)C(F)(F)C(F)(F)C(F)(F)C(F)(F)C(F)(F)C(F)(F)F`, the AC50 in [1] was 12.9 µM (active) and 11 µM (active); in [3] it was 47.9 µM (active) and 47.8 µM (active); in [4] it was 48.2 µM (active) and 41.7 µM (active); with CD69, CD69 (gene 969), 49.9 µM (active) and 48.7 µM (active); in [9] it was 17 µM (active) and 15.5 µM (active); in experiment [10] it was 21.7 µM (active) and 34.2 µM (active). The half-maximal activity concentration (AC50) is 22.2 µM (active) and 38.1 µM (active) in experiment [11]; 48 µM (active) and 48.7 µM (active) in [13]; 48.7 µM (active) and 52.5 µM (active) in experiment [14]; 51.6 µM (active) and 55.1 µM (active) with KRT18 (gene 3875). The outcome in experiment [2], in experiment [5], in [6], in experiment [7], in [8] and in experiment [12] was inactive. Besides, the outcome in the experiment with CD90, THY1 (gene 7070) is “inactive”; with Decorin, DCN (gene 1634), “inactive”; in experiment [15], “inactive”; in experiment [16] it was “inactive”.

In the case of `O=C(O)C(F)(F)C(F)(F)C(F)(F)C(F)(F)C(F)(F)F`, the result in experiment [1], in [2], in experiment [3], in experiment [4], in experiment [5] and in [6] was inactive. In addition, the outcome in [7] is “inactive”; in experiment [8], “inactive”; with CD69, CD69 (gene 969), “inactive”; in experiment [9], “inactive”; in [10], “inactive”; in experiment [11], “inactive”. Besides, the outcome is “inactive” in experiment [12]; “inactive” in the experiment with CD90, THY1 (gene 7070); “inactive” in experiment [13]; “inactive” in experiment [14]; “inactive” with Decorin, DCN (gene 1634); “inactive” in the experiment with KRT18 (gene 3875). Also, the result in experiment [15] and in experiment [16] was inactive.

In the case of `NS(=O)(=O)C(F)(F)C(F)(F)C(F)(F)C(F)(F)C(F)(F)C(F)(F)C(F)(F)C(F)(F)F`, the AC50 in experiment [1] was 24.8 µM (active) and 23.3 µM (active); in experiment [3], 8.34 µM (active) and 8.29 µM (active); in experiment [4], 40.7 µM (active) and 21.7 µM (active); in experiment [5], 45.2 µM (active) and 50.4 µM (active); in experiment [6], 37.2 µM (active) and 22.3 µM (active); in [7], 54.8 µM (active) and 43.3 µM (active). For the same molecule, the AC50 was 46.3 µM (active) and 55.1 µM (active) in experiment [8]; 10 µM (active) in the experiment with CD69, CD69 (gene 969); 20.4 µM (active) and 12.6 µM (active) in [9]; 47.9 µM (active) and 42 µM (active) in experiment [10]; 47.2 µM (active) and 36 µM (active) in experiment [11]; 53 µM (active) and 50.7 µM (active) in [12]. Also, the half-maximal activity concentration (AC50) in the experiment with CD90, THY1 (gene 7070) is 30 µM (active) and 21.8 µM (active); in experiment [13] it was 49.2 µM (active) and 48.2 µM (active); in experiment [14], 44.9 µM (active) and 24.2 µM (active); with Decorin, DCN (gene 1634), 52.9 µM (active); with KRT18 (gene 3875), 44.7 µM (active) and 31.5 µM (active); in experiment [15] it was 43.1 µM (active) and 42.8 µM (active). The outcome in [2] was “inactive”; in the experiment with CD69, CD69 (gene 969), “inactive”; with Decorin, DCN (gene 1634) it was “inactive”; in experiment [16], “inactive”.
